The text below walks through data of paper PMC7862700, “An all-to-all approach to the identification of sequence-specific readers for epigenetic DNA modifications on cytosine”.

Common to all, as to assay: DAPPL (digital affinity profiling via proximity ligation, sequencing); 10 mM Tris-HCl pH 7.5, 50 mM NaCl, 1 mM DTT, 4% glycerol, room temperature, 30 min; GST-TFs on glutathione beads, 16-mer random dsDNA library, 0.1% formaldehyde crosslink after washing; high values mean tight binding
Common to all, as to conditions: protein: recombinant; tags: N-terminal GST; dsDNA, one strand shown

One assay concerns the target T1, ELK1 (Homo sapiens, UniProt P19419 1-428).
T1 sequence: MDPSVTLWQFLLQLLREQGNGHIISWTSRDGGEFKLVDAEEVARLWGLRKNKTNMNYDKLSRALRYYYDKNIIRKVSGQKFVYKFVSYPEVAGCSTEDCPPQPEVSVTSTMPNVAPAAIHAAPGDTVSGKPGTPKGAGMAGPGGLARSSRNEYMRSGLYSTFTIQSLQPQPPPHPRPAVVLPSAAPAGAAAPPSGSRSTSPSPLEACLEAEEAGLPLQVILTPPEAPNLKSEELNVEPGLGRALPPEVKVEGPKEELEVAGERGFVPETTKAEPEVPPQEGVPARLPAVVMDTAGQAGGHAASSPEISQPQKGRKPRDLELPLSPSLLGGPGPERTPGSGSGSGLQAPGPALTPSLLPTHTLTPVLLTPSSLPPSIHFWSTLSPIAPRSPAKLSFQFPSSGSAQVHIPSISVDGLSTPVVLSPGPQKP
In outline: (§1)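 GST fusions of human transcription factors were expressed in yeast and captured with glutathione beads. Once given DNA barcodes and pooled alongside a tag-only sample, they were incubated for 30 min at room temperature with 200 nmole of a random double-stranded 16-mer DNA library in Tris/NaCl/DTT/glycerol buffer, then washed, crosslinked (0.1% formaldehyde), proximity-ligated, PCR-amplified and sequenced on an Illumina NextSeq500. The binding signal of each hexamer is its read frequency for a factor divided by its frequency for the tag-only sample.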

In a further assay the target is T2, GABPA (Homo sapiens, UniProt Q06546 1-454).
T2 sequence: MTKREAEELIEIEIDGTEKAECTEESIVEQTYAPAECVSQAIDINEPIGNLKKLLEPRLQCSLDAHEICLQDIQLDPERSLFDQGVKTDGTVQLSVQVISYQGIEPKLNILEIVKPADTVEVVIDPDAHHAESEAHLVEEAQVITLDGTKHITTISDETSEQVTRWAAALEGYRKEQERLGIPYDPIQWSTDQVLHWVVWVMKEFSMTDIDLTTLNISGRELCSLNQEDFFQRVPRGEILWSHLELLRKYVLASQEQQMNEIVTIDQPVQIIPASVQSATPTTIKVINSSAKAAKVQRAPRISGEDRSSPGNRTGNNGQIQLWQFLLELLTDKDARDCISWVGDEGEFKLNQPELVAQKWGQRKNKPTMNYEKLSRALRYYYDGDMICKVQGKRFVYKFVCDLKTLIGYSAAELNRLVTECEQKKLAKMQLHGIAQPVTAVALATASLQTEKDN
In outline: as §1

For another assay, the target named is T3, ERG (Homo sapiens, UniProt P11308 1-479).
T3 sequence: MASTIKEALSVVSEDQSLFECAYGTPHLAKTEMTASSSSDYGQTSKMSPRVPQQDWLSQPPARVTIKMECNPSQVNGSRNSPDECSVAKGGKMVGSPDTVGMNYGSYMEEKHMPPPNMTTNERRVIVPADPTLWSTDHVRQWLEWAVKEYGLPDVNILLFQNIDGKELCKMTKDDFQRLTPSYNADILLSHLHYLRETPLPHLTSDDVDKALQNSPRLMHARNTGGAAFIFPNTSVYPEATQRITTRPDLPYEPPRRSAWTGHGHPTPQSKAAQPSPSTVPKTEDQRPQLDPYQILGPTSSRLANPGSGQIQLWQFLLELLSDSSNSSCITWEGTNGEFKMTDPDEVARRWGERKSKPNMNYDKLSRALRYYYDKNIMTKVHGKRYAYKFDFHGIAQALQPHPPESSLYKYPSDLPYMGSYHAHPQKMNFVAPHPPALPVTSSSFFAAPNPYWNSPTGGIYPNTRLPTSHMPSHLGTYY
In outline: as §1

The target of the next assay is ELF1 (Homo sapiens, UniProt P32519 1-619). In outline:
as §1

The target in another assay is T4, EHF (Homo sapiens, UniProt Q9NZC4 1-300).
T4 sequence: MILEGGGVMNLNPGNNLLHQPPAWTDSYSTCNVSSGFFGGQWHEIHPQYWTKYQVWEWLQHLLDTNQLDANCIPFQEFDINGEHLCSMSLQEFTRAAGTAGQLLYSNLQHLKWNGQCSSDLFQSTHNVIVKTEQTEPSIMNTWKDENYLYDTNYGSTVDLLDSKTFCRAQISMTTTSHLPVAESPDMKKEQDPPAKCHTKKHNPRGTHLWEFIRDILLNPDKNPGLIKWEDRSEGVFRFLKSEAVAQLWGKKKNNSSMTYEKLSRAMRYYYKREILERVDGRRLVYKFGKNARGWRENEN
In outline: as §1

A further assay has as its target SPI1 (Homo sapiens, UniProt P17947 1-270). In outline:
as §1

Another assay addresses T5, FEV (Homo sapiens, UniProt Q99581 1-238).
T5 sequence: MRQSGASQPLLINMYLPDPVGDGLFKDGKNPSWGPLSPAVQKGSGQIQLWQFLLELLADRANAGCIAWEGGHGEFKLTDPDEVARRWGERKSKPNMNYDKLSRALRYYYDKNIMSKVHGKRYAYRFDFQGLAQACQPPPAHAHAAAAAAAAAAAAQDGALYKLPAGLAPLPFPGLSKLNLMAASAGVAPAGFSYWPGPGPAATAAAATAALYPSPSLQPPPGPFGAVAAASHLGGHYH
In outline: as §1

The next assay concerns the target ETV5 (Homo sapiens, UniProt P41161 1-510). In outline: as §1
A further assay addresses ELF4 (Homo sapiens, UniProt Q99607 1-663). In outline: as §1
For another assay, the target named is T6, ELK4 (Homo sapiens, UniProt P28324-2 1-405).
T6 sequence: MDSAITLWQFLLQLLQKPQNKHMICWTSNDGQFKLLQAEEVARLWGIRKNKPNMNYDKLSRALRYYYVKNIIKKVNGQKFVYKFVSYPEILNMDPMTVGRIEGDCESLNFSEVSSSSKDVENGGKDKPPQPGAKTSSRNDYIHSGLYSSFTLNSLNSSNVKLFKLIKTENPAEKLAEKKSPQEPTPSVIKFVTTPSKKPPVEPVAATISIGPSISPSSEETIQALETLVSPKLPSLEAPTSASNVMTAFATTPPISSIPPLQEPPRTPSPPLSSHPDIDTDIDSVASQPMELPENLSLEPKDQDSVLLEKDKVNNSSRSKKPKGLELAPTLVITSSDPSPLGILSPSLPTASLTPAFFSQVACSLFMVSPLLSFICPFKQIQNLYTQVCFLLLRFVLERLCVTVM
In outline: as §1

The next assay concerns the target T7, ELF3 (Homo sapiens, UniProt P78545 1-371).
T7 sequence: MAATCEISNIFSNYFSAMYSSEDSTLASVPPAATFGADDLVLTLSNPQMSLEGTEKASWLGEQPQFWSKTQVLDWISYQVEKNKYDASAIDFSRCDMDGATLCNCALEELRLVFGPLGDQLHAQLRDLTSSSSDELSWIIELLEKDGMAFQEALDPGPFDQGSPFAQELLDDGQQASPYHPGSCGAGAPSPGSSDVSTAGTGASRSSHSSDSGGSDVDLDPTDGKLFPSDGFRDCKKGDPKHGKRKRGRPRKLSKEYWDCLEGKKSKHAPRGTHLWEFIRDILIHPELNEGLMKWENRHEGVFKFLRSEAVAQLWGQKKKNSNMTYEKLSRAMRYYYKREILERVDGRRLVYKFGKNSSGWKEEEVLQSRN
In outline: as §1

In the next assay the target is ETV1 (Homo sapiens, UniProt P50549 1-477). In outline: as §1
Sequence of ETV1 (P50549 whole entry): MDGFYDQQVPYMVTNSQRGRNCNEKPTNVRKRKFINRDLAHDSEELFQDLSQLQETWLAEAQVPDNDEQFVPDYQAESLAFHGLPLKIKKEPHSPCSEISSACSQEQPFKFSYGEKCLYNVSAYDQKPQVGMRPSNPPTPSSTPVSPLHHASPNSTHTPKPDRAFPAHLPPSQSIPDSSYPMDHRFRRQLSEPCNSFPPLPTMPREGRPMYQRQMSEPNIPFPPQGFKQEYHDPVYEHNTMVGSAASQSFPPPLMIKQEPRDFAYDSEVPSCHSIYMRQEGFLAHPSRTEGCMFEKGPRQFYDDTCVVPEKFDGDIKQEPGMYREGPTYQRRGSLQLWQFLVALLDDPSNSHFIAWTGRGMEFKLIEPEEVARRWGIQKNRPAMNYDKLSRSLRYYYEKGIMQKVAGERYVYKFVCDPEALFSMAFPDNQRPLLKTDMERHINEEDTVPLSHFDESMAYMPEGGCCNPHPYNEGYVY
The target in a further assay is T8, ERF (Homo sapiens, UniProt P50548 1-548).
T8 sequence: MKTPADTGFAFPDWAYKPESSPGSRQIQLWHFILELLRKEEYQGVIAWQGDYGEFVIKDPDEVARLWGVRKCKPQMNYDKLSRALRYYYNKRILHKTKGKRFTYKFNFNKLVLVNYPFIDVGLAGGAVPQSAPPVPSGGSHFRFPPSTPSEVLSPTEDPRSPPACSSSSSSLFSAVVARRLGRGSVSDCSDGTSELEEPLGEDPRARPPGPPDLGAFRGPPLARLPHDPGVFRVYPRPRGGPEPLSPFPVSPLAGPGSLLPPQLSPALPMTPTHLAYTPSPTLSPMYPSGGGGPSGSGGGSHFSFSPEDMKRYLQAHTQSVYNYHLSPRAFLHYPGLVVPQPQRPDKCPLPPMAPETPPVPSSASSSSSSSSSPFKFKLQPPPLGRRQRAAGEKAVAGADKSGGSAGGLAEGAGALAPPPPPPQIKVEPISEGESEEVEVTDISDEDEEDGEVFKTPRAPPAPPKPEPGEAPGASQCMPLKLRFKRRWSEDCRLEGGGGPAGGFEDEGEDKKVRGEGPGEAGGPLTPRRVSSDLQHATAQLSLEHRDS
In outline:
as §1

For the next assay, the target named is T9, ETV3L (Homo sapiens, UniProt Q6ZN32 1-361).
T9 sequence: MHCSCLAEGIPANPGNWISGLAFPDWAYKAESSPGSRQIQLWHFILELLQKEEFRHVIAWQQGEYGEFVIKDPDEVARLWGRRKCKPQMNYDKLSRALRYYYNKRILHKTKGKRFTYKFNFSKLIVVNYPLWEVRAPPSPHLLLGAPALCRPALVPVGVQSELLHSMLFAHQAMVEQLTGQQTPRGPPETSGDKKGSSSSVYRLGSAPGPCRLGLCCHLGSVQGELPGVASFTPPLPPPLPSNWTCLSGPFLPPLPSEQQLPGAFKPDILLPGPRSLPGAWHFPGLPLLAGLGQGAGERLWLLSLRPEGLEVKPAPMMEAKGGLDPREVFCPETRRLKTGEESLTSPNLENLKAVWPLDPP
In outline:
as §1

For the next assay, the target named is T10, ETS2 (Homo sapiens, UniProt P15036 1-469).
T10 sequence: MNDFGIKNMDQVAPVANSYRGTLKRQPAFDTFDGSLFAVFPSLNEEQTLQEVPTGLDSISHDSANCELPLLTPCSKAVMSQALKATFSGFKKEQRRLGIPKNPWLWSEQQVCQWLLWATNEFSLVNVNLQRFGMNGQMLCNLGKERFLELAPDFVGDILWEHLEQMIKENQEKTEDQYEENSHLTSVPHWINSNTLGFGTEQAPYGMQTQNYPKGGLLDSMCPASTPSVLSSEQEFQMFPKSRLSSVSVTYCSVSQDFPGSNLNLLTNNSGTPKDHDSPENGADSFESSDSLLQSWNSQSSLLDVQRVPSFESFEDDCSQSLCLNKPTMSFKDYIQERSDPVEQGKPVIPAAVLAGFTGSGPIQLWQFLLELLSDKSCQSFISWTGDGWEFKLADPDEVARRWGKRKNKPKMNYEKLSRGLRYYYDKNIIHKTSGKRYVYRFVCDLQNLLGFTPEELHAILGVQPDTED
In outline: as §1

A further assay addresses T11, ETV7 (Homo sapiens, UniProt Q9Y603 1-341).
T11 sequence: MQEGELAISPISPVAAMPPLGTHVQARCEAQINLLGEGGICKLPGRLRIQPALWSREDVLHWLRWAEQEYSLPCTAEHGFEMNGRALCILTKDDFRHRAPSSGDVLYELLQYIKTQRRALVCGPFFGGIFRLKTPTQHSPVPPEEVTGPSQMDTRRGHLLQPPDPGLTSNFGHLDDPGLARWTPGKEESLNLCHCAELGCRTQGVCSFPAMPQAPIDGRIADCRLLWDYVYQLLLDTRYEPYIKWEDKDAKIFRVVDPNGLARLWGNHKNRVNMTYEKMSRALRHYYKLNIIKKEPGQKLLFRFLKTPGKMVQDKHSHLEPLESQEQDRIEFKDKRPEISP
In outline:
as §1

The next assay deals with T12, ETV3 (Homo sapiens, UniProt P41162-2 1-143).
T12 sequence: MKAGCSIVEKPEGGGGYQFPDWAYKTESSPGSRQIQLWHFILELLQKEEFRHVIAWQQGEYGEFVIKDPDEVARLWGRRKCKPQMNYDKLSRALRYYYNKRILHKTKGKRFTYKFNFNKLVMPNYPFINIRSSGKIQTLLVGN
In outline: as §1

For the next assay, the target named is ETV6 (Homo sapiens, UniProt P41212 1-452). In outline:
as §1

Sequence of ELF4 (Q99607 whole entry): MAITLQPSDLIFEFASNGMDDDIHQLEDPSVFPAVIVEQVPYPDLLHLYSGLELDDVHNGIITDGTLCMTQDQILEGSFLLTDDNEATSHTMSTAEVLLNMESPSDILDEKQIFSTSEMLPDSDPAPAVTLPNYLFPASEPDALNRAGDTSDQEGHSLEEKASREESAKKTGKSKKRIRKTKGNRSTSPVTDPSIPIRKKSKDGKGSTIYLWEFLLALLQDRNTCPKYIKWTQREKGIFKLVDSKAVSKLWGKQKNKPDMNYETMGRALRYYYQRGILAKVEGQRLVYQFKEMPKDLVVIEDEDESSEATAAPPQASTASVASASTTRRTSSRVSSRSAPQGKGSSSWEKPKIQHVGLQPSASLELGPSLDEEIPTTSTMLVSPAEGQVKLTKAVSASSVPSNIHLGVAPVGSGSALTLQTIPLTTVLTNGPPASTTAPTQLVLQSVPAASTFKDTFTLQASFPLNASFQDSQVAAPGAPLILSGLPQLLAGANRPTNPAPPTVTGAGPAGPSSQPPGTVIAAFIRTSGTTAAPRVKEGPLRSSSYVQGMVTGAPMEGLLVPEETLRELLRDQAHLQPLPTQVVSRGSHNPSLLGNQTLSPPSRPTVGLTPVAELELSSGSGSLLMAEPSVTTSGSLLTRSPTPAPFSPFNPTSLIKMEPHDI
Sequence of ETV6 (P41212 whole entry): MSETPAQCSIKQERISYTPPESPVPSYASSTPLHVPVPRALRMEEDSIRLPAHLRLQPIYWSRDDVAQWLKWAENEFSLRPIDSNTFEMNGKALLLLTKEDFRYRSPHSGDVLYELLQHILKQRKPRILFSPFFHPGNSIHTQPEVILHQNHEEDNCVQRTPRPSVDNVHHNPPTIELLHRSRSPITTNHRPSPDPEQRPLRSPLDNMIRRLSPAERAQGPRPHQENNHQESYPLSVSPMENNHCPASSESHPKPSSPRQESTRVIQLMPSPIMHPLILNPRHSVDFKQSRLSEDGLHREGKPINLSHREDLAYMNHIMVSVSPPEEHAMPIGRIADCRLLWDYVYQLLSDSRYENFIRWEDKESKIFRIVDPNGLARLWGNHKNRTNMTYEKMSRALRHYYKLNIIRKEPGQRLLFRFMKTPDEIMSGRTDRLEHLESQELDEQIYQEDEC
Sequence of ELF1 (P32519 whole entry): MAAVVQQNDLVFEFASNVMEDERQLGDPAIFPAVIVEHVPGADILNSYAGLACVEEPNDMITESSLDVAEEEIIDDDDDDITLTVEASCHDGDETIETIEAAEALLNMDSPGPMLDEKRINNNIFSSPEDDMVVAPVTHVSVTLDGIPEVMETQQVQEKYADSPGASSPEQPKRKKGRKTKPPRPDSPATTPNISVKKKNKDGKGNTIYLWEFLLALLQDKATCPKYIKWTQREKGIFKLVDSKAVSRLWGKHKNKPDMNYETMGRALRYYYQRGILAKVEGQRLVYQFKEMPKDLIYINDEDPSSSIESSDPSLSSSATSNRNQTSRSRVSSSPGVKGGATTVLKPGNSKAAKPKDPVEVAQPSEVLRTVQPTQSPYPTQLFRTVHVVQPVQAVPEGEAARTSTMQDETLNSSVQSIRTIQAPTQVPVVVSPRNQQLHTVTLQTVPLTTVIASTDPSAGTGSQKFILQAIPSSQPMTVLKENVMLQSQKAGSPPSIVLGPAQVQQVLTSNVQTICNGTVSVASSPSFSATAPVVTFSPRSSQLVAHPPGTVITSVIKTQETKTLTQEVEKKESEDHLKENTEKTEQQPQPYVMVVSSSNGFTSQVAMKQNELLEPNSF
Sequence of ETV5 (P41161 whole entry): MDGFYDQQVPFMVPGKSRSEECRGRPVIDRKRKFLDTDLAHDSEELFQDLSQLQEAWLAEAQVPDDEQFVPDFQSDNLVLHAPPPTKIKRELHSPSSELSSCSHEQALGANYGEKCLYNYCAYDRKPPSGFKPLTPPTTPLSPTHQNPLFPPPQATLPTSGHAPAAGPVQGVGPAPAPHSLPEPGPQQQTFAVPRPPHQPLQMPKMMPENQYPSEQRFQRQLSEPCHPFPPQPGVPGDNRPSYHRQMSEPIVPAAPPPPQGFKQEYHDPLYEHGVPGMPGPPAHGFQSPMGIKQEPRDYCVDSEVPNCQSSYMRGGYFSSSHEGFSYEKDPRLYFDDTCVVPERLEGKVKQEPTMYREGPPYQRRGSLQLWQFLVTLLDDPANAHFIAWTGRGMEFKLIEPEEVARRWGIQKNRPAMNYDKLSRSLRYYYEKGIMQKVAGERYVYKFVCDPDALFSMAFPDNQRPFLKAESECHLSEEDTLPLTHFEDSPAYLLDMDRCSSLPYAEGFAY

For TCACCG, the binding signal in the assay with ELK1 is 1.16 fold enrichment (6-mer frequency, TF over GST control); with GABPA, 1.2 fold enrichment (6-mer frequency, TF over GST control); in the assay with ERG it was 1.14 fold enrichment (6-mer frequency, TF over GST control); in the assay with ELF1, 1.11 fold enrichment (6-mer frequency, TF over GST control); with EHF, 1.05 fold enrichment (6-mer frequency, TF over GST control); with SPI1 it was 1.06 fold enrichment (6-mer frequency, TF over GST control). The binding signal with FEV is 1.18 fold enrichment (6-mer frequency, TF over GST control); with ETV5 it was 1.13 fold enrichment (6-mer frequency, TF over GST control); with ELF4 it was 1.21 fold enrichment (6-mer frequency, TF over GST control); in the assay with ELK4, 1.04 fold enrichment (6-mer frequency, TF over GST control); in the assay with ELF3, 1.07 fold enrichment (6-mer frequency, TF over GST control); with ETV1, 1.15 fold enrichment (6-mer frequency, TF over GST control). The binding signal was 1.05 fold enrichment (6-mer frequency, TF over GST control) with ERF; 1.09 fold enrichment (6-mer frequency, TF over GST control) in the assay with ETV3L; 1.15 fold enrichment (6-mer frequency, TF over GST control) in the assay with ETS2; 1.02 fold enrichment (6-mer frequency, TF over GST control) with ETV7; 1.05 fold enrichment (6-mer frequency, TF over GST control) with ETV3; 1.03 fold enrichment (6-mer frequency, TF over GST control) with ETV6.
